From PubChem BioAssay AID1259341 (Broad Institute, 2017)
A number with no mark means an inactive call. The source made the active and inactive calls.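 The calls were made as follows: active = activity change under -35% in any replicate well, with more than 20 beads read in that well; inactive = the rest.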

The compounds below were run against Caspase recruitment domain-containing protein 9 (Homo sapiens) + E3 ubiquitin-protein ligase TRIM62 (Homo sapiens) (UniProt Q9H257+Q9BVG3) (assay: CARD9/TRIM62 protein interaction inhibitors – cell lysate, HEK293FT lysates, Luminex bead ELISA, primary screen (AID 1259341;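 also: PE anti-Flag signal of Flag-CARD9 captured by myc-TRIM62 beads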)). Conditions: PE fluorescence, stronger effect = lower value, concentration not given here.
Sequence of Caspase recruitment domain-containing protein 9 (Homo sapiens) + E3 ubiquitin-protein ligase TRIM62 (Homo sapiens) (Q9BVG3 whole entry, looked up, the tested form may be a part): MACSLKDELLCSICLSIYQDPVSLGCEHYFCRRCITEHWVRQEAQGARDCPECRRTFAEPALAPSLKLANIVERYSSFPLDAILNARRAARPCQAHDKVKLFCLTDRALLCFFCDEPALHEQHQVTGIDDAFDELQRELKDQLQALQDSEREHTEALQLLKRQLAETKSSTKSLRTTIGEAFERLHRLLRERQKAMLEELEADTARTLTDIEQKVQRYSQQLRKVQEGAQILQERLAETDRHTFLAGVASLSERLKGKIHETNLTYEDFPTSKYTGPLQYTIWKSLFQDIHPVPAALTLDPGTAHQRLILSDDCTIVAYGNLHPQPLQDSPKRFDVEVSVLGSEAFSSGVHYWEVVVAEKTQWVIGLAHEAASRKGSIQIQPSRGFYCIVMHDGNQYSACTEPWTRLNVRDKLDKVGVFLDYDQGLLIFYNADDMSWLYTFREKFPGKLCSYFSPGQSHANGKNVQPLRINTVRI
Sequence of Caspase recruitment domain-containing protein 9 (Homo sapiens) + E3 ubiquitin-protein ligase TRIM62 (Homo sapiens) (Q9H257 whole entry, looked up, the tested form may be a part): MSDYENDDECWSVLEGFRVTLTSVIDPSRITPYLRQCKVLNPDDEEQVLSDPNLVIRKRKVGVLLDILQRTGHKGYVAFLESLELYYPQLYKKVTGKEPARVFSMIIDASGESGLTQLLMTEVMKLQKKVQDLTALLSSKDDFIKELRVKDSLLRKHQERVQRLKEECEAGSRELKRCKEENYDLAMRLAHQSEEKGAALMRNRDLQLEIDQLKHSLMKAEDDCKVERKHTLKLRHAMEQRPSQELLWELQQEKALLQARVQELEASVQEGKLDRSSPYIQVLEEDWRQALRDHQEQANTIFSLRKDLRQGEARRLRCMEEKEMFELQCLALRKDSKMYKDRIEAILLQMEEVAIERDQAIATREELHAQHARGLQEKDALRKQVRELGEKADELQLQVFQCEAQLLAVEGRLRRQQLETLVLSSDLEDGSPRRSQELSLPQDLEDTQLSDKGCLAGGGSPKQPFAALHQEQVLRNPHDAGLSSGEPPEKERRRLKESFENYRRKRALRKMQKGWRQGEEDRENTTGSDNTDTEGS

SMILES	activity change, negative = inhibition
O=C(NC1CC1)c1cc(-c2ccco2)nc2ccccc12	-6.41%
O=C(O)c1cc(-c2ccco2)nc2ccccc12	15.8%
CCOc1ccc(-n2c3nc4ccccc4nc3c3c(=O)n(Cc4ccco4)cnc32)cc1	6.8%
O=C(NCc1ccco1)[C@@H]1CSC2c3ccccc3C(=O)N21 (stereo partly specified)	-0.672%
Cc1ccc(-c2nn(-c3ccccc3)cc2CN(Cc2ccccc2)C(=O)CCC(=O)O)o1	7.87%
C[n+]1cccc2cccc(O)c21	-2.89%
O=C(O)Cc1c[nH]c2cccc(O)c12	0.751%
Fc1ccc(CSc2nnc(-c3cccnc3)n2Cc2ccco2)cc1	0.116%
C[C@H](CO)N1C[C@H](C)[C@@H](CN(C)CC2CCCCC2)OCCCC[C@H](C)Oc2ccc(NS(=O)(=O)c3cccs3)cc2C1=O	9.64%
COc1ccc(NC(=O)CN(C)C(=O)c2cc(-c3ccco3)nc3ccccc23)cc1	-8.21%
O=C(NCCCN1CCOCC1)c1cc(-c2ccco2)nc2ccccc12	-23.9%
N#CNc1nc(O)cc(=O)[nH]1	-9.24%
O=C(CN1CCN(c2ccccc2O)CC1)NC(=O)NC1CCCC1	2.28%
CCc1cc2c(=O)n(Cc3ccco3)c(SC)nc2s1	1.18%
CCCN1CCCn2nc(CNC(=O)[C@H]3CC[C@@H](N)C3)cc2C1	-7.32%
CCn1ccnc1C1CCN(C(=O)CCn2c(C)nc3ccccc32)CC1	-6.29%
Cc1cc(C(=O)Nc2nc3c(s2)CCc2ccccc2-3)no1	3.92%
C[C@H](CO)N1C[C@H](C)[C@@H](CN(C)CC2CCCCC2)OCCCC[C@H](C)Oc2ccc(NS(=O)(=O)c3ccc(F)cc3)cc2C1=O	-12.1%

SMILES	activity change, negative = inhibition
Cc1ccc(N2NC(c3ccc(Br)cc3)=CCC2=O)cc1	-5.75%
CC(=O)c1cccc(OCC(=O)N(C)CC(=O)NCc2ccco2)c1	-22.5%
Cc1noc(C)c1S(=O)(=O)Nc1ccc2c(c1)C(=O)N([C@H](C)CO)C[C@H](C)[C@@H](CN(C)C(=O)C1CCCCC1)OCCCC[C@H](C)O2	7.66%
O=C(Nc1nc(-c2ccco2)c(-c2ccco2)s1)c1ccc(F)cc1F	6.3%
CCc1oc2ccccc2c1C(=O)CCN1CCCCC1	2.4%
COc1cc(N)c(Cc2nccc3cc(OC)c(OC)cc23)cc1OC	1.93%
O=C(O)COCC(=O)NCc1ccco1	1.03%
Cc1c(C(=O)OCC2CCCO2)[nH]c2c1C(=O)CC(c1ccco1)C2 (stereo unspecified)	-1.75%
NC(=O)C1(N2CCCCC2)CCN(c2ncc(NC(=O)c3ccc(Cl)cc3)cc2C(=O)O)CC1	-54.5% (active)
CC(=O)c1ccc(NC(=O)c2noc3c2CCC3)cc1	-2.31%
CCc1nccn1CCC(=O)N1C[C@H](CO)C[C@H](CN2CCCC2)C1	4.55%
CC1Cc2ccccc2N1CC(=O)NC(=O)NC(C)(C)C (stereo unspecified)	2.18%
C[C@H](CO)N1C[C@H](C)[C@@H](CN(C)C(=O)C2CCCCC2)OCCCC[C@H](C)Oc2ccc(NS(=O)(=O)c3cccs3)cc2C1=O	6.34%
COc1ccc(-c2nc(SCC(=O)N3CCN(c4ccccc4OC)CC3)n[nH]2)cc1	23.5%
COc1ccc(F)c(CN2C[C@H]3CC[C@@H]2CN(Cc2cscn2)C3)c1	-3.76%
O=C(Nc1ccc(OCC(=O)N2CCOCC2)cc1)c1cncc(Br)c1	-1.75%
O=C(NCc1ccco1)C1CCCN(S(=O)(=O)c2cccc3nonc23)C1 (stereo unspecified)	0.63%
COc1ccc(N2CC3=C(N2)c2ccccc2CC3)cc1	25.5%
